Measured values reported in PubChem BioAssay (EPA / NIEHS).
Where “and” joins values, the source holds several entries; their conditions need not be identical. Equal entries are not always repeated. Results filed as inconclusive are left out. Calls of active or inactive are those of the source. Rule for the calls, unless noted: active = hit-call score of the fitted dose curve at least 0.9, where 1 is the maximum; inactive = score below 0.9.

Key:
[1] = TOX21_p53_BLA_p2_viability: Viability Assessment in the Tox21 HCT-116 p53 Agonism Beta-lactamase Assay, Phase 2 (AID 2283591; active = hit-call score of the fitted dose curve at least 0.9, where 1 is the maximum;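 note: actives lower the ATP signal meaning cytotoxicity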)
Method in brief: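 HCT116 p53-bla cells, 4000/well, dosed after 5 h plating (217-fold dilution of DMSO stocks) and incubated 16 h at 37C. Viability taken as cellular ATP by CellTiter-Glo luminescence after 30 min RT; signal loss marks cytotoxicity.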

[2] = biological target: Cellular tumor antigen p53 (Homo sapiens) (UniProt P04637); test: TOX21_p53_BLA_p2_ratio: Tox21 HCT-116 p53 Agonism Beta-lactamase Assay, Ratio, Phase 2 (AID 2283592; active = hit-call score of the fitted dose curve at least 0.9, where 1 is the maximum)
Method in brief: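 An inducible beta-lactamase reporter in HCT116 cells signals p53 pathway activation. After 16 h chemical exposure at 37C, cells load CCF4-AM substrate for 2 h at room temperature; activity is the cleaved/uncleaved emission ratio relative to DMSO.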

[3] = TOX21_p53_BLA_p3_viability: Viability Assessment in the Tox21 HCT-116 p53 Agonism Beta-lactamase Assay, Phase 3 (AID 2283593; active = hit-call score of the fitted dose curve at least 0.9, where 1 is the maximum;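 note: cells exposed to compound for 16 h before reading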)
Method in brief: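 HCT116 cells, 4000/well, dosed 5 h after plating by pin transfer (217-fold dilution from DMSO stock) and incubated 16 h at 37C, 5% CO2. Viability read as ATP luminescence with CellTiter-Glo after 30 min at room temperature.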

[4] = biological target: Cellular tumor antigen p53 (Homo sapiens) (UniProt P04637); test: TOX21_p53_BLA_p3_ratio: Tox21 HCT-116 p53 Agonism Beta-lactamase Assay, Ratio, Phase 3 (AID 2283596; active = hit-call score of the fitted dose curve at least 0.9, where 1 is the maximum)
Method in brief: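 HCT116 p53-bla cells (4000/well) given compound in DMSO (217-fold dilution) after 5 h, incubated 16 h at 37C. CCF4-AM substrate 2 h at room temperature; 460/530 nm emission ratio, gain fitted against DMSO.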

[5] = TOX21_p53_BLA_p4_viability: Viability Assessment in the Tox21 HCT-116 p53 Agonism Beta-lactamase Assay, Phase 4 (AID 2283597; active = hit-call score of the fitted dose curve at least 0.9, where 1 is the maximum;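 note: hits lower the luminescence signal meaning cytotoxicity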)
Method in brief: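 Compound exposure of HCT116 cells lasts 16 h at 37C, 5% CO2, with DMSO stocks diluted 217-fold. Cellular ATP is then quantified by CellTiter-Glo luminescence after 30 min at room temperature.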

[6] = biological target: Cellular tumor antigen p53 (Homo sapiens) (UniProt P04637); test: TOX21_p53_BLA_p5_ratio: Tox21 HCT-116 p53 Agonism Beta-lactamase Assay, Ratio, Phase 5 (AID 2283599; active = hit-call score of the fitted dose curve at least 0.9, where 1 is the maximum)
Method in brief: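 HCT-116 p53-bla cells (4000/well) plated 5 h, dosed with compound (217-fold DMSO dilution) for 16 h at 37 C; CCF4-AM substrate 2 h at room temperature. Activity is the 460/530 nm emission ratio (405 nm excitation), fitted in gain-of-signal direction versus DMSO.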

[7] = biological target: Cellular tumor antigen p53 (Homo sapiens) (UniProt P04637); test: TOX21_p53_BLA_p4_ratio: Tox21 HCT-116 p53 Agonism Beta-lactamase Assay, Ratio, Phase 4 (AID 2283601; active = hit-call score of the fitted dose curve at least 0.9, where 1 is the maximum)
Method in brief: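 HCT-116 p53 beta-lactamase reporter cells (4000/well) preincubated 5 h, then compound (217-fold dilution of DMSO stock) for 16 h at 37C. CCF4-AM substrate added 2 h at room temperature; 460/530 nm emission ratio fitted upward versus DMSO.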

[8] = CCTE_Shafer_MEA_acute_firing_rate_mean: CCTE's Neural Acute Assay for Mean Firing Rate, Shafer Lab (AID 2284009);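 note: analyzed for loss of signal so actives lower firing rate relative to DMSO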
Method in brief: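 Rat primary cortical neurons on 48-well MEA plates, dosed at 0.03-40 uM on DIV 13 or 15; 40 min spontaneous activity recorded at 37 C before and after compound. Spike rate per electrode averaged per well, expressed as percent change from baseline.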

[9] = CCTE_Shafer_MEA_acute_burst_number: CCTE's Neural Acute Assay for Single-Electrode Bursts, Shafer Lab (AID 2284013)
Method in brief: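 Primary rat cortical neurons on 16-electrode MEA wells, treated on DIV 13 or 15 with compound at 0.03-40 uM. Single-electrode burst count from 40-min recordings at 37 C before and after exposure; percent change from baseline per well, DMSO negative control.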

[10] = CCTE_Shafer_MEA_acute_burst_duration_mean: CCTE's Neural Acute Assay for Mean Burst Duration, Shafer Lab (AID 2284014);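 note: hits are decreases in mean burst duration relative to DMSO controls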
Method in brief: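 Rat primary cortical neurons on 48-well MEA, treated at DIV 13 or 15 with 0.03-40 uM in at least 3 wells. Value is percent change in mean burst duration, comparing 40 min recordings at 37 C before and during exposure.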

[11] = CCTE_Shafer_MEA_acute_per_burst_spike_number_mean: CCTE's Neural Acute Assay for Average Number of Spikes Per Burst, Shafer Lab (AID 2284015);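 note: hits are decreases in mean spikes per burst versus baseline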
Method in brief: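 Rat primary cortical neurons on 48-well MEAs (DIV 13 or 15) were treated with 0.03-40 uM compound at 37 C. Mean spikes per burst over 40 min were recorded before and after exposure and expressed as percent change from baseline, relative to DMSO.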

[12] = CCTE_Shafer_MEA_acute_interburst_interval_mean: CCTE's Neural Acute Assay for Mean Interburst Interval, Shafer Lab (AID 2284016);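 note: percent change of mean interburst interval versus each well's own pre-dose baseline; curves fitted for decrease in interburst interval relative to DMSO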
Method in brief: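 Rat primary cortical neurons on 48-well MEAs at DIV 13 or 15 were exposed acutely to 0.03-40 uM. Spikes detected at 8x rms noise, 37 C. Mean interburst interval from 40 min recordings expressed as percent change from 40 min pre-treatment baseline.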

[13] = CCTE_Shafer_MEA_acute_burst_percentage_mean: CCTE's Neural Acute Assay for Percentage of Spikes in a Burst, Shafer Lab (AID 2284017);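 note: curve fitted for loss of signal so potency reflects decreased burst percentage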
Method in brief: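 Primary rat cortical neurons on 48-well MEA plates, treated on DIV 13 or 15 at 0.03-40 uM. Spikes detected at 8x rms noise at 37C; percent change from 40-min baseline to 40-min post-dose recording, fitted versus DMSO.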

[14] = CCTE_Shafer_MEA_acute_burst_percentage_std: CCTE's Neural Acute Assay for Standard Deviation of Burst Percentage, Shafer Lab (AID 2284018);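 note: fitted in the negative direction so actives lower burst percentage SD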
Method in brief: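 Rat primary cortical neurons on 48-well MEAs, DIV 13 or 15, 37 C. 40-min baseline then 40-min recording with compound (0.03-40 uM); well-level SD of per-electrode burst spike percentage, expressed as percent change from baseline.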

[15] = CCTE_Shafer_MEA_acute_per_network_burst_spike_number_std: CCTE's Neural Acute Assay for Standard Deviation of Number of Spikes in a Network Burst, Shafer Lab (AID 2284020);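 note: fitted for decrease in spike-number SD versus DMSO so actives lower it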
Method in brief: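 Rat primary cortical neurons on 48-well MEA (16 electrodes/well), treated DIV 13 or 15 at 0.03-40 uM, ≥3 wells per compound. 40 min recordings at 37 C before and after dosing; value is percent change in network-burst spike-number SD, negative direction vs DMSO.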

[16] = CCTE_Shafer_MEA_acute_per_network_burst_electrodes_number_mean: CCTE's Neural Acute Assay for Mean Number of Electrodes in a Network Burst, Shafer Lab (AID 2284021);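 note: curves fitted for decreases only so hits reduce electrodes per burst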
Method in brief: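 Cultures of rat cortex neurons were exposed on DIV 13 or 15 to compounds at 0.03-40 uM in at least three wells each. Activity over 40 min before and 40 min after exposure at 37 C gave the percent change in electrodes per network burst.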

[17] = CCTE_Shafer_MEA_acute_network_burst_percentage: CCTE's Neural Acute Assay for Percentage of Network Bursts, Shafer Lab (AID 2284022);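 note: curves fitted for loss so actives lower network burst percentage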
Method in brief: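 Cortical neurons from rat were grown over microelectrode arrays and used on day 13 or 15 in vitro. Wells with at least 10 active electrodes received test chemical at 0.03-40 uM. Activity during 40 min of exposure was compared with the preceding 40-min baseline.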

[18] = CCTE_Shafer_MEA_acute_cross_correlation_area: CCTE's Neural Acute Assay for Area of Cross Correlation, Shafer Lab (AID 2284024);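 note: area under pooled inter-electrode spike cross-correlation near zero lag as percent change from own baseline; curves fitted for loss of cross-correlation area so actives lower synchrony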
Method in brief: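 Acute exposure of mature rat cortical networks (day 13 or 15 post-plating) to 0.03-40 uM compound. Spontaneous spiking on MEA, 40 min pre- and post-dose at 37 C.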

[19] = CCTE_Shafer_MEA_acute_cross_correlation_HWHM: CCTE's Neural Acute Assay for Cross Correlation at Half Width at Half Maximum, Shafer Lab (AID 2284026);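 note: percent change per well from pre-dose baseline in spike cross-correlogram half width; hits are a decrease in cross-correlogram half width relative to DMSO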
Method in brief: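 Primary cortex (rat), MEA, DIV 13/15; compound 0.03-40 uM; 40 min pre + 40 min post at 37 C; spike threshold 8x rms; wells need ≥10 active electrodes; endpoint = % change in cross-correlogram HWHM vs baseline, DMSO negative control.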

[20] = CCTE_Shafer_MEA_dev_firing_rate_mean: CCTE's Neural Network Formation Assay for Mean Firing Rate, Shafer Lab (AID 2284031);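 note: curve fitted for loss of firing so AC50 reflects decreased mean firing rate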
Method in brief: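 Developing rat cortical networks on MEA plates undergo 12-day compound exposure. Firing frequency, averaged across active electrodes, is integrated as area under the curve over four recording days, referenced to DMSO.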

[21] = CCTE_Shafer_MEA_dev_per_burst_spike_percent: CCTE's Neural Network Formation Assay for Percent of Spikes in a Burst, Shafer Lab (AID 2284032);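 note: fitted as a decrease in burst spike percentage below DMSO baseline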
Method in brief: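 Rat primary cortical neurons on 16-electrode MEA wells, dosed from plating day 0 for 12 days with renewal on DIV 5 and 9; spikes-in-bursts percentage averaged over bursting electrodes, collapsed as AUC across days 5, 7, 9, 12; loss direction versus DMSO.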

[22] = CCTE_Shafer_MEA_dev_active_electrodes_number: CCTE's Neural Network Formation Assay for Number of Active Electrodes, Shafer Lab (AID 2284040; active = hit-call score of the fitted dose curve at least 0.9, where 1 is the maximum;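 note: potency for loss of active electrodes versus DMSO so lower counts are hits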)
Method in brief: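 Rat cortical primary cultures, 1.5 x 10^5 cells/well, PEI-coated MEA, laminin drop. Continuous exposure DIV 0–12; full media/compound change DIV 5, 9. Readout: electrodes with mean firing ≥5 spikes/min; AUC across days; loss vs DMSO.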

[23] = CCTE_Shafer_MEA_dev_burst_rate: CCTE's Neural Network Formation Assay for Burst Rate, Shafer Lab (AID 2284042);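 note: potency for loss of burst rate below DMSO control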
Method in brief: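 Primary rat cortical neurons on PEI-coated 48-well MEA plates (laminin added with cells at plating) (16 electrodes/well), exposed from plating to day 12, dosing renewed at DIV 5 and 9. Burst rate averaged over active electrodes, recorded DIV 5, 7, 9, 12, summarized as AUC; loss versus DMSO.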

[24] = CCTE_Shafer_MEA_dev_per_burst_interspike_interval: CCTE's Neural Network Formation Assay for Burst Interspike Interval, Shafer Lab (AID 2284044);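 note: mean spike spacing inside bursts as AUC over recordings on days 5 7 9 12; potency for a decrease of within-burst interspike interval below DMSO level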
Method in brief: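 Developmental network-formation MEA in primary rat cortical cultures with exposure spanning days 0–12. Within-burst ISI is averaged per well and integrated across recording days by area under the curve, with DMSO as negative control baseline.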

[25] = CCTE_Shafer_MEA_dev_burst_duration_mean: CCTE's Neural Network Formation Assay for Mean Burst Duration, Shafer Lab (AID 2284045);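 note: curve fitted for loss meaning shorter burst duration than DMSO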
Method in brief: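 Primary rat cortical neurons on 48-well 16-electrode MEA plates, exposed from day 0 with renewal at DIV 5 and 9; spontaneous activity recorded on days 5, 7, 9, 12. Well-mean burst duration across bursting electrodes, collapsed as trapezoidal AUC; DMSO baseline.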

Measured: AC50

Chain of Cellular tumor antigen p53 (Homo sapiens) (P04637 whole entry, looked up): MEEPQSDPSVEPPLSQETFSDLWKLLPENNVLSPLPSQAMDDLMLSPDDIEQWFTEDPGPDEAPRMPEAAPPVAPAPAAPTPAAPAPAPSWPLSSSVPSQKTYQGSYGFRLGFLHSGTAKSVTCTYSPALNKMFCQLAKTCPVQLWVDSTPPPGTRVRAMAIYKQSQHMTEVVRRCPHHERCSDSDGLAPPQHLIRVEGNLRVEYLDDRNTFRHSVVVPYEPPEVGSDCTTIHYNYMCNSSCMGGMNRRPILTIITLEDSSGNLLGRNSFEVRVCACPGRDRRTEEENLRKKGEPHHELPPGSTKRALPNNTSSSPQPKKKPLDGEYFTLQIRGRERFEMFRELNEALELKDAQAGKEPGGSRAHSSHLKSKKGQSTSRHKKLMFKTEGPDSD

CN(C)C(=O)C(CCN1CCC(O)(c2ccc(Cl)cc2)CC1)(c1ccccc1)c1ccccc1
active: [5] 26600 nM | [8] 291 nM | [9] 283 nM | [10] 147 nM | [11] 165 nM | [13] 2270 nM | [14] 68 nM | [19] 2310 nM | [20] 63.2 nM and 101 nM and 190 nM | [21] 514 nM and 244 nM and 1.49 µM | [22] 385 nM and 196 nM and 1.21 µM | [23] 41.8 nM and 92.4 nM and 335 nM | [24] 92.1 nM and 66.7 nM and 493 nM | [25] 185 nM and 33.1 nM and 526 nM
inactive: [1] | [2] | [3] | [4] | [6] | [7] | [12] | [15] | [16] | [17] | [18]
